# Experimental data from PubChem BioAssay AID686978 (National Center for Advancing Translational Sciences (NCATS), 2013).
# Where “and” joins values, the source holds several entries; their conditions need not be identical. Equal values may be shown once. Out of some 420,000 compounds screened, about 64,000 (15%) were called active. About 27% were inconclusive and are not listed. Calls come from the whole dose curve; as a rule, active = well fitted inhibition curve with a large enough effect; inconclusive = small, poorly fitted or top-dose-only effect; inactive = flat fitted curve, though single readings scatter. Shown is part of a subset that was picked to be rich in actives.
# Test: qHTS for Inhibitors of human tyrosyl-DNA phosphodiesterase 1 (TDP1): qHTS in cells in absence of CPT; note: nearly all actives have a fitted effect of over 55% in size
# Conditions: DT40 Tdp1-/- hTDP1 cells, no CPT, ATP luminescence, 48 h; series mostly up to 46.2 µM; activity change, negative = growth inhibition: at the top concentration
# Excerpt: Human tyrosyl-DNA phosphodiesterase 1 (TDP1) is a novel repair gene, and we propose to use it as a new target for anticancer drug development. TDP1 is not an essential protein, but under treatment with topoisomerase I poison (camptothecin: CPT), TDP1 works as a critical factor for cell survival. To directly identify novel TDP1 inhibitors active in a cellular environment, we have knocked-out the Tdp1 gene in chicken DT40 cells (Tdp1-/-) and generated a complemented counterpart cells that contains a stable transfection of the human TDP1 gene (Tdp1-/-;hTDP1 cells). For the primary screen, Tdp1-/-;hTDP1 cells will be exposed to small molecules in the presence or absence of CPT, and their growth kinetics will be evaluated after 48 hours by measuring ATP activity. […] The hit compounds will then be evaluated in the presence or absence of CPT using Tdp1-/- cells. […] In tertiary assays, biochemical gel-based assays will be used to assess whether the hit compounds specifically target TDP1.
# To this end, we have screened this cell line against the MLSMR in two primary screens. In one screen we add CPT and in the other we screen in the absence of CPT; this AID represents the screen where CPT was absent.
# NIH Chemical Genomics Center [NCGC]
# NIH Molecular Libraries Probe Centers Network [MLPCN]
# Assay Submitter (PI): Yves Pommier, NCI
# DT40-hTDP1 cells without 20 nM Camptothecin (add 20 microL of DMSO in 1 L of cell culture medium) were dispensed at 400 cells/5microL/well in tissue culture treated 1536-well white wall/solid bottom assay plates (Greiner Bio-One North America, NC, U.S.A.) using a Multidrop Combi 8 channel dispenser (Thermo Fisher, Waltham, MA, USA). 23 nL compounds and controls were transferred using the pin tool (Kalypsys, San Diego, CA, USA) to the assay plates. The assay plates were then incubated at 37 masculineC for a minimum 48 hr. Three microL of Cell Titer Glo solution was added to the plates and incubated at RT in dark for 30 min. Luminescence was read using ViewLux (Perkin Elmer) with 1 sec exposure slow speed, high gain and 2x binning.
# % is set by controls: 0 for no effect and ±100 for the full control effect; potency is the fitted concentration of half-maximal effect.
SMILES,Potency,"activity change, negative = growth inhibition"
C[C@@]1([C@@H](NP(=O)(c2ccccc2)c2ccccc2)c2ccccc2)C[C@H]1CCO,18.4 µM (active),–
C=CC12CN(C)[C@@H]3C4CO[C@H](C[C@H]41)[C@]1(C(=O)Nc4ccccc41)[C@@H]32 (stereo not given in full),–,-0.165% (inactive)
COc1cc(Cl)ccc1Nc1ncc(C(=O)N2CCN(c3ccccc3OC)CC2)c2ccccc12,5.8 µM (active),–
CCN1CCN(c2nc3c(c(=O)[nH]2)CCC3)CC1,–,14.2% (inactive)
CC(=NCC1CCCO1)c1c(O)n(-c2ccccc2)c(=O)[nH]c1=O (stereo not given),–,-17.7% (inactive)
CC[N+](C)(CC)CCC[n+]1c(-c2ccccc2)c2cc(N)ccc2c2ccc(N)cc21,2.58 µM (active),–
CC(=O)NCC1=C(c2ccc3ccccc3c2)C[C@@H]2CC[C@H]1N2Cc1ccco1,23.1 µM (active),–
ClCCN(CCCl)c1ccc(C=Nc2ccc(/C=C/c3ccnc4ccccc34)cc2)cc1,11.2 µM (active),–
CCCCC/C=C\C/C=C\C/C=C\C/C=C\CCCCCC(=O)NCCO,–,-2.9% [at 4.12 µM] (inactive)
CCC/C(=N\O)c1c[nH]c2ccccc12,–,-19.1% (inactive)
CCOC(=O)C1CN(C)CCC1=O (stereo not given),–,-26% (inactive)
COC(=O)C[C@H]1CC[C@H]2NC[C@@H](O)COC[C@@H]2O1,–,9.41% (inactive)
NS(=O)(=O)c1ccc(CCNC(=O)c2ccc(Cl)c(S(=O)(=O)N3CCCCCC3)c2)cc1,23.1 µM (active),–
CC(=O)NC(=O)NC(C)Cc1ccccc1 (stereo not given),–,-2.12% (inactive)
CCOCCCNC(=O)c1c(NC(=O)c2nc(SC)ncc2Cl)sc2c1CCCC2,11.6 µM (active),–
Cc1ccc(P(=S)(c2ccc(C)o2)N2CCOCC2)o1,–,-28.3% (inactive)
CCC(=NCc1ccco1)c1c(O)n(Cc2ccccc2)c(=O)[nH]c1=O,–,-23.7% (inactive)
COc1ccc(C2Oc3c(I)c(OC)cc(OC)c3CC2O)cc1OC (stereo not given),–,-14.9% (inactive)
O=c1[nH]c(=S)[nH]c(O)c1/C=C1\C=Nc2ccccc21,9.2 µM (active),–
CCCCCn1c(=O)c(C(=O)NCc2ccccc2)c(O)c2ccccc21,6.51 µM (active),–

SMILES,Potency,"activity change, negative = growth inhibition"
CCCOC(=O)C1C2c3ccccc3C(c3ccccc32)C1C(=O)O (stereo not given),–,-12.7% (inactive)
COC(=O)C1=C(c2ccc(C(C)=O)cc2)C[C@@H]2CC[C@H]1N2C(=O)NCCNC(C)=O,–,13.1% (inactive)
CCC(C)(O)C(=O)OC1C(=O)OC2CC3C(C)=CC(=O)C(O)C3(C)C3C4(O)OCC23C1C(C)C4O (stereo not given),0.13 µM (active),–
CN(C)P(=S)(Nc1ccccc1)C(Cl)(Cl)Cl (stereo not given),–,-28.9% (inactive)
CC(=O)c1ccc(S(=O)(=O)N2CCN(c3nc4c(C)c(C)ccc4cc3C#N)CC2)cc1,12.6 µM (active),–
COC(=O)C1=C(c2ccc(Cl)c(C(F)(F)F)c2)C[C@@H]2CC[C@H]1N2C(=O)NC1CC1,10.3 µM (active),–
CN(C)C(=O)NC(O)C(Cl)(Cl)Cl (stereo not given),–,0.9% (inactive)
CC(=O)N1CN2CN(C(C)=O)CC(C(=O)c3ccc(Br)cc3)(C2)C1,–,9.67% (inactive)
CC[C@H]1CN2CCc3cc(OC)c(OC)cc3[C@@H]2C[C@@H]1C[C@H]1NCCc2cc(OC)c(OC)cc21,150 nM (active) and 36.6 nM (active),–
O=C1NC(=O)N(Cc2ccco2)C(=O)/C1=C\c1cccn1CCOc1ccccc1,–,-1.44% (inactive)
CC(CC(C#N)(c1ccccc1)c1ccccc1)N1CCCCC1 (stereo not given),–,-3.92% (inactive)
CCOCCc1c(O)[nH]c(=S)[nH]c1=O,–,-9.37% (inactive)
C=CCSSCC=C,–,2.53% (inactive)
c1ccc(Cc2nn3c(Cn4cnc5ccccc54)nnc3s2)cc1,23.1 µM (active),–
Cc1ccc(-n2c(-c3ccc([N+](=O)[O-])cc3)nc3ccccc3c2=O)cc1,8.2 µM (active),–
COc1ccc(CNCCc2ccc3c(c2)OCO3)c(OC)c1OC,–,-22.3% (inactive)
CC(=O)Nc1ccccc1C(=O)OCC(=O)c1cccc2ccccc12,–,-16.9% (inactive)
Cc1ccc2c(c1)C1CN(C)CCC1N2C(=O)Cn1nnc(-c2ccccc2F)n1 (stereo not given),–,-3.75% (inactive)
CC=C(C)C(=O)OC1CCN2CC=C(COC(=O)C(O)(C(C)OC)C(C)(C)O)C12 (stereo not given),–,1.67% (inactive)
CCN1c2nc3c(C)cccn3c(=O)c2CC2(C(=O)N(C)C(=O)N(C)C2=O)C1C (stereo not given),–,-4.11% (inactive)

SMILES,Potency,"activity change, negative = growth inhibition"
c1ccc(C(CN2CCCCC2)c2ccccc2)cc1,–,-9.97% (inactive)
CCc1nnc(NS(=O)(=O)c2ccc(N=Cc3c(O)n(-c4ccccc4)c(=O)[nH]c3=O)cc2)s1,–,-5.93% (inactive)
Cc1cccc2c(CCN)c[nH]c12,–,-20% (inactive)
COC(=O)C1=C(c2ccccc2)C[C@@H]2CC[C@H]1N2C(=O)N1CCCCC1,6.51 µM (active),–
CN(C)C(=O)Oc1ccc(OCc2cccc[n+]2C)cc1,–,-16.6% (inactive)
CCOP(=S)(OCC)SCOC(=O)NCC(=O)OC,inactive,–
CCC1(CC(C)c2ccccc2)C(=O)NC(=O)NC1=O (stereo not given),–,-14.9% (inactive)
O=C1/C(=C\c2ccc3c(c2)OCO3)N2CCC1CC2,–,-4.48% (inactive)
CN(C)c1cccc(C(=O)Nc2nc3ccc(S(=O)(=O)NC(C)(C)C)cc3s2)c1,11.6 µM (active),–
CCC(=NCCCO)c1c(O)n(-c2ccc(OC)cc2)c(=O)[nH]c1=O,–,-12.9% (inactive)
Cc1cc(N2C(=O)C3CCCN3C2c2ccc(Cl)c(Cl)c2)no1 (stereo not given),–,6.03% (inactive)
CCNc1nc2[nH]c(=O)c3c(c2s1)OC(N)=C(C#N)C3c1cccs1 (stereo not given),–,-27.5% (inactive)
COc1ccc(C(=O)C2CCCN(Cc3ccc(C)s3)C2)cc1OC (stereo not given),14.6 µM (active),–
c1ccc(CCNC2CCCCCC2)cc1,–,-14.6% (inactive)
Nc1ccc(Cc2ccc(N)c(Cl)c2)cc1Cl,–,-11% (inactive)
CCOP(=S)(OCC)C(O)CCCCCn1c(=O)c(F)cn(C2CCCO2)c1=O (stereo not given),–,-6.96% (inactive)
CCOC(=O)[C@]12Cc3cc(OC)ccc3[C@H]1N(C(C)C)C(=O)c1ccccc12,6.51 µM (active),–
CC(C)C(N)C(=O)OCCOCn1cnc2c(=O)[nH]c(N)nc21 (stereo not given),4.11 µM (active),–
Cc1ccc(C)c(NS(=O)(=O)c2ccc(OCC(=O)NCc3cccnc3)cc2)c1,–,-11.7% (inactive)
CN1CCN(Cc2ccccc2C(F)(F)F)CC1,–,-3.05% (inactive)
